Pf apPOL block: Pf-apPOL DNA polymerase inhibition | AID 1794808 | Recombinant Pf-apPOL, molecular beacon fluorescence, 1.5 h | inhibition, % at 10 µM | 210,000 tested, 0.25% active
mHTT CaM bind: mHTT-calmodulin interaction abrogation; P42858; inhibition, % at 15 µM; 190,000 tested, 3.6% active; AID 1671202; AlphaScreen His-mHTT/GST-CaM binding, luminescence;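 also: 0% = both proteins with DMSO and 100% = one protein alone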
* = called active by the depositor; i = inactive; nt = no result given. A selection: hits, their analogues and other compounds. The true share with any hit is near 3.6%. Rule as the data show it: active = inhibition above about 50%; inactive = the rest.

SMILES | Pf apPOL block | mHTT CaM bind
Cc1cccc(NC(=O)CN2C(=O)C(c3ccc(F)cc3)=NC23CCCC3)c1C | -4 | 0
CCN1CCN(C(=O)c2cnc(-c3ccccc3)nc2N2CCSCC2)CC1 | -12 | 27
COc1cc(C2=NOC(C(=O)NC(C)(C)C)C2)cc(OC)c1OC (centres undefined) | -5 | -7
Cc1[nH]c2ccccc2c1C(Nc1ccccn1)c1ccc([N+](=O)[O-])cc1 (centres undefined) | -1 | 97*
Cc1ccccc1OCC(=O)N1CCN(c2nc(CN3CCOCC3)cs2)CC1 | -5 | 3
O=[N+]([O-])/C(C(Cl)=C(Cl)Cl)=C(\N1CCOCC1)n1cncn1 | 0 | 1
CCNC(=O)c1cccc2c1CCN2C(=O)CC | 0 | 100*
CCC(C)(C)C(=O)N1CCCN(c2nc3c(s2)c(C)nn3-c2ccc(C)cc2)CC1 | -2 | 10
CC(=O)Nc1cc(C(=O)NCc2ccccc2C)c2ccc(C)nc2c1 | 5 | 73*
Cc1ccc(CNC(=O)C2CCN(c3ccc(N4CCCCC4)nn3)CC2)cc1 | -6 | -9
O=C1NC(=O)C(=Cc2cccn2-c2ccc(Cl)cc2)C(=O)N1 | 37 | 66*
CCCC(=O)Nc1c(C)nc2scc(CC)n2c1=O | 2 | -3
CC1(C)CC(=O)C2=C(C1)Nc1ccccc1N(C(=O)C(F)(F)F)C2c1cccnc1 (centres undefined) | 63* | 4
Cc1cc(O)c2c(c1)OC(=Cc1cccc(Br)c1)C2=O | -13 | 56*
Cc1cccc(NC(=O)CN2CCc3ccccc3C2C(=O)N2CCC(C)CC2)c1C (centres undefined) | -4 | 4
COc1ccc(C2C(O)C(O)C(C)N2C)cc1OC (centres undefined) | -12 | nt
COc1cc(/C=C2\C(=O)NN(c3ccc(Br)cc3)C2=O)ccc1O | 6 | 18
COCCNC(=O)c1cc2c(s1)CCN(C(=O)c1ccccc1)C2 | -4 | -7
CCCC(CCC)C(=O)N1CCc2c(c(C(=O)NCc3ccc(F)cc3)nn2C)C1 | -5 | 77*
CC(C)N1CCN(C(=O)c2ccc3c(c2)CC(=O)N3Cc2cccc(F)c2)CC1 | -5 | 31
CCc1[nH]nc(-c2ccccc2)c1NC(=O)CC1CCCC1 | 72* | 98*
Cc1nc2c(ccc3nc(NC(=O)c4ccc(Cl)s4)sc32)s1 | 5 | -3
COc1cc(NC(=O)Cn2nc([N+](=O)[O-])cc2C)cc([N+](=O)[O-])c1 | -235 | -3
O=C(Nc1nnc(-c2ccsc2)o1)c1ccccn1 | -181 | 100*
O=[N+]([O-])c1ccc(N2CCN(S(=O)(=O)c3ccccc3)CC2)cc1SCc1ccco1 | -9 | 98*
SMILES | Pf apPOL block | mHTT CaM bind
Cc1ccc(C2CCCN2C(=O)c2ccnn2C)cc1 (centres undefined) | 3 | 1
O=C1C(=Nc2cccnc2)c2cc(Br)ccc2N1CN1CCOCC1 | 1 | 5
Cc1cc(I)c(O)c(C=Nc2cc(C)ccc2O)c1 | -6 | 45
CCCCC[C@H]1CN(CCc2ccccc2)C(=O)[C@@H]1CC(=O)NCc1ccc(OC)cc1 | -5 | 75*
Cc1ccc(S(=O)(=O)N2CCC3(CC2)CN(C)CC3c2noc(C3CC3)n2)cc1 (centres undefined) | -5 | 9
CNC(=O)c1cc(NC(=O)C2CCC2)cc2nc(C)ccc12 | 10 | 5
O=C(CSS(=O)(=O)O)N1CCc2ccccc21 | -3 | 3
CC1CN(CC(O)COc2ccc(C34CC5CC(CC(C5)C3)C4)cc2)CC(C)O1 (centres undefined) | 0 | 18
CCOC(=O)c1ccccc1NC(=O)N1CC2CCCN2c2ccccc21 (centres undefined) | -1 | 68*
O=C(Nc1cccc(F)c1)N1CCC2(CC1)Nc1cccnc1NC2=NCc1ccccc1 | -9 | 99*
Cc1cccc(N2CCN(C(=O)c3cc4cn(C5CC5)cc4s3)CC2)c1 | 0 | -2
O=C(c1cn2c(n1)CSCC2)N1CCC(Cc2ccccc2)CC1 | 1 | 57*
Cc1cc(C)c(C(=O)N2CCC(CC(=O)NC3CCCCC3)CC2)[nH]1 | 0 | 3
CC1CCCN(c2nc(-c3ccc([N+](=O)[O-])cc3)nc3ccccc23)C1 (centres undefined) | 0 | 60*
Cn1c(=O)c2c(ncn2CC(=O)Nc2ccccc2C(N)=O)n(C)c1=O | 2 | 2
COc1ccc(C=C2Oc3c(CN4CCCC4)c(O)cc(C)c3C2=O)c(OC)c1OC | -9 | 8
Cc1cc(/C=C2/C(=O)NC(=O)N(C)C2=O)c(C)n1-c1ccc(F)c(Cl)c1 | -4 | 7
COc1ccc(NC(=O)N2CCC3(CC2)NC(=O)c2ccccc2N3C)c(C)c1 | -4 | 0
COc1ccc(C2=NN(C(=O)CN3CCOCC3)C(c3cccc(OC)c3OC)C2)cc1 (centres undefined) | -3 | 6
O=C1NC(=O)C2C1C1C=Cc3ccccc3N1C2C(=O)c1ccc(F)cc1 (centres undefined) | nt | 52*

Bioassay records (PubChem BioAssay)
